Data on five compounds can be found in PubChem BioAssay.

Assay [1] in a line: rapamycin-like changes in RPL19A-GFP expression – cell-based, S. cerevisiae, multiplex flow cytometry, primary screen (AID 1862; in the data active means percent of DMSO control GFP below about 86%;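 further: lower values mimic rapamycin by blocking the RPL19A rise seen in DMSO cells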). To be noted: S. cerevisiae RPL19A-GFP strain, flow cytometry fluorescence, 3 h; at 10 µM; stronger effect = lower value. A general note: A flow cytometer gives signals particle by particle.
Assay [2] is described as follows: TOR pathway GLN3 branch reporter MEP2-GFP changes – S. cerevisiae, multiplex flow cytometry, primary screen (AID 1867;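 active means GFP response, as percent of the DMSO control, above the screen-wide mean plus 3 SD, about 139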;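 further: median GFP channel fluorescence of barcode-gated MEP2-GFP cells measured by flow cytometry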). Particulars: S. cerevisiae MEP2-GFP strain, 3 h, at 10 µM, stronger effect = higher value, 100% means same as DMSO wells.
The nature of assay [3]: TOR pathway RTG branch CIT2 reporter changes – S. cerevisiae, GFP fusion, multiplex flow cytometry, primary screen (AID 1870;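 active means percent response above a set limit, the screen-wide mean plus 3 SD, cut at about 130% in these data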;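 further: barcoded CIT2-GFP strain pooled with four other GFP strains with rapamycin as positive control; median GFP fluorescence per well over plate mean of DMSO wells so 100% = DMSO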). To be noted: S. cerevisiae CIT2-GFP expression, 3 h, at 10 µM, stronger effect = higher value.
Assay [4] can be described thus: TOR pathway LAP4-GFP level changes – S. cerevisiae, multiplex flow cytometry, primary screen (AID 1873;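 active means GFP signal, as percent of the solvent control, above the screen mean plus 3 SD, about 149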). To be noted: S. cerevisiae LAP4-GFP expression, 3 h, at 10 µM, stronger effect = higher value.
Assay [5] can be described thus: yeast AGP1-GFP level changes, GLN3 branch – cell-based, multiplex flow cytometry, S. cerevisiae, primary screen (AID 1887;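 active means GFP signal above the screen-wide mean plus 3 SD, that is over about 124.5% of the solvent control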;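 further: AGP1-GFP fusion strain of S. cerevisiae within a five-strain barcoded multiplex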). To be noted: 3 h, at 10 µM, stronger effect = higher value.
The nature of assay [6]: reduced mouse 2C T cell binding to pMHC/ICAM-1 vesicles – MLPCN validation set, flow cytometry, LFA-1/ICAM-1 modulator project, pilot screen (AID 2523;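 active means response below a set limit, under 55% cells CD8-positive and vesicle-bound, and CD8 cells' 90th-percentile brightness under 279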;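 on vesicle binding response: mean PE anti-B7-1 fluorescence of CD8+ cells relative to row control; 100% = QL9-loaded vesicles with DMSO vehicle in the same plate row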). Particulars: 2C mouse CD8+ T cells, at 7 µM, stronger effect = lower value; double positive events: measured here: CD8+/vesicle+ event percentage.
Assay [7] concerns the target Integrin beta-1 (Homo sapiens) + Integrin alpha-4 (Homo sapiens) (UniProt P13612+P05556). Briefly: alpha4beta1 integrin LIBS antibody binding reduction – U937 cells, HUTS-21 mAb, flow cytometry, validation set, VLA-4 allosteric modulator project, pilot screen (AID 2674;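 active means inhibition above 50%, about 3 SD of the validation set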;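 further: antibody binding induced by the VLA-4 ligand LDV present at three times its Kd; 0% = LDV ligand with antibody and no compound and 100% = antibody without LDV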). Particulars: HUTS-21 LIBS mAb binding, at 6.7 µM, stronger effect = higher value, binding induced by LDV ligand.

A short description of assay [8]: calorie-restriction mimetic ROS inhibitors, yeast – validation compound set, pilot screen (AID 2706;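 active means superoxide response below 65% of plate, a cut near 3 SD across the whole screen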;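 further: yeast exposed to compound for one week at 30 degrees C before staining; 100% = mean of all compound wells on the same plate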). To be noted: S. cerevisiae aging, superoxide DHE fluorescence; at 10 µM; stronger effect = lower value.
Assay [9] concerns the target Beta-adrenergic receptor kinase 1 (Homo sapiens) (UniProt P25098). Nature of the assay: GRK2 binders displacing RNA aptamer, biochemical, validation, human GRK2, bead flow cytometry (AID 488806;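 active means aptamer binding inhibition above 30%, about 3 SD of noise from non-fluorescent compounds; inactive means inhibition at or below 30%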). To be noted: bead-bound GRK2, FAM-aptamer displacement, at 10 µM, stronger effect = higher value.
For assay [10], the target named is Beta-2 adrenergic receptor (Homo sapiens) (UniProt P07550). Nature of the assay: agonist-induced loss of surface beta2AR – cell-based, FAP fluorogen, flow cytometry, validation set, pilot screen (AID 504459;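 active means percent response above 42, roughly 3 SD of non-fluorescent test compounds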;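 further: agonist-driven loss of surface beta2AR via internalization measured by FAP dye flow cytometry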). To be noted: Am2.2-beta2AR cells, at 10 µM, stronger effect = higher value.
In assay [11] the target is AP-2 complex subunit beta (Homo sapiens) (UniProt P63010). Briefly: beta-arrestin/AP2 interaction blockers – biochemical, validation set, GST-AP2 beads, flow cytometry, pilot screen (AID 504541;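 active means inhibition above 54%, about 3 SD of non-fluorescent compounds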;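 further: AP2 carries R879A mutation and is captured from E. coli lysate; bead-bound FITC arrestin peptide fluorescence measuring arrestin peptide binding to AP2; 0% = DMSO wells and 100% = excess unlabeled arrestin peptide control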). To be noted: FITC arrestin peptide, at 10 µM, stronger effect = higher value, AP2 beta2 appendage fragment, R879A mutant.
Assay [12] can be described thus: cytosolic pH regulators acting via V-ATPase – S. cerevisiae, pHLuorin, HTS validation (AID 504600; in the data active means response above about 15%;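 further: plate controls were DMSO for no effect and reference compound for full effect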). To be noted: V-ATPase proton transport, at 10 µM, stronger effect = higher value.
Assay [13] deals with anti-desmoglein-3 scFv antibody binding to human DSG3. Briefly: blockers of pathogenic pemphigus antibody–desmoglein-3 binding – biochemical, validation compound set, bead-based, flow cytometry, pilot screen (AID 588368).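 Further: signal is the median channel fluorescence of bead-bound GFP antibody.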 Particulars: Protein G beads, DSG3-Fc, scFv-GFP binding, at 10 µM, stronger effect = lower value.
Assay [14] can be described thus: Nile Red efflux blockade in pump-expressing yeast – validation compound set, multiplex, phenotypic, pilot screen (AID 588506;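 active means efflux inhibition above 0.42, the validation set average plus 4 SD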;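 further: Nile Red retained in cells so higher fluorescence means more efflux inhibition; 0 = negative control wells and 1 = enniatin B 25 µM full block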). Particulars: S. cerevisiae pump-expressing triplex, Nile Red efflux flow cytometry; at 10 µM; stronger effect = higher value; the pumps come from Candida albicans.
The target in assay [15] is ATP-binding cassette sub-family B member 6 (Homo sapiens) (UniProt Q9NP58). Nature of the assay: blockers of ABCB6-driven porphyrin uptake – K562-ABCB6 cells, flow cytometry, validation set, pilot screen (AID 588550;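 active means inhibition above the screen-wide mean plus 3 SD, about 51%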;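 further: 0% = DMSO wells and 100% = benzethonium chloride 70 µM positive control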). Particulars: K562-ABCB6 porphyrin accumulation, 1 h, at 10 µM, stronger effect = higher value.
A short description of assay [16]: AML differentiation inducers, ER-HoxA9 marrow cells – cell-based, GFP/MAC1 double positive, flow cytometry, validation set, primary screen (AID 588685;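 active means differentiation response of at least 50%, scaled between solvent and reference control, from cells with both markers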;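 further: compound exposure lasts four days before antibody staining and flow analysis; 0% = DMSO wells and 100% = 5 µM fulvestrant positive control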). Particulars: stronger effect = higher value, normalized: vehicle 0, fulvestrant 100.

Inconclusive results are not listed. The source made the active and inactive calls.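 How the source made its calls, unless noted: active means binding below the plate cutoff, the plate median minus 3 SD, with a reading above zero; inconclusive means below the plate cutoff but reading exactly zero; inactive means the rest.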

By inhibition is commonly meant the change of the read-out against control, counted positive when it falls.

Beta-2 adrenergic receptor (Homo sapiens), sequence (P07550 whole entry, looked up): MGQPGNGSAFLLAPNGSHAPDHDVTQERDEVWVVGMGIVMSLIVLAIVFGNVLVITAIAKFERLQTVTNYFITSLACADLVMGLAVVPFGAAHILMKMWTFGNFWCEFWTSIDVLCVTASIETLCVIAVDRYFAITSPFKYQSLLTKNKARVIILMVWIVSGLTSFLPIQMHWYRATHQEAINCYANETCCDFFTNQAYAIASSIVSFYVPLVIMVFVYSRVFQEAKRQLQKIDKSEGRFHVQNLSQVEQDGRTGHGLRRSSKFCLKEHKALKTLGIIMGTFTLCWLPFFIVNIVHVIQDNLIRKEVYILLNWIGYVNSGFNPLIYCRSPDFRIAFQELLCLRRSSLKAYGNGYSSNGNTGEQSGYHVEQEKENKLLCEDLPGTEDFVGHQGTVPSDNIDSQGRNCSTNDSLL
AP-2 complex subunit beta (Homo sapiens), sequence (P63010 whole entry, looked up, the tested form may be a part, one chain of several): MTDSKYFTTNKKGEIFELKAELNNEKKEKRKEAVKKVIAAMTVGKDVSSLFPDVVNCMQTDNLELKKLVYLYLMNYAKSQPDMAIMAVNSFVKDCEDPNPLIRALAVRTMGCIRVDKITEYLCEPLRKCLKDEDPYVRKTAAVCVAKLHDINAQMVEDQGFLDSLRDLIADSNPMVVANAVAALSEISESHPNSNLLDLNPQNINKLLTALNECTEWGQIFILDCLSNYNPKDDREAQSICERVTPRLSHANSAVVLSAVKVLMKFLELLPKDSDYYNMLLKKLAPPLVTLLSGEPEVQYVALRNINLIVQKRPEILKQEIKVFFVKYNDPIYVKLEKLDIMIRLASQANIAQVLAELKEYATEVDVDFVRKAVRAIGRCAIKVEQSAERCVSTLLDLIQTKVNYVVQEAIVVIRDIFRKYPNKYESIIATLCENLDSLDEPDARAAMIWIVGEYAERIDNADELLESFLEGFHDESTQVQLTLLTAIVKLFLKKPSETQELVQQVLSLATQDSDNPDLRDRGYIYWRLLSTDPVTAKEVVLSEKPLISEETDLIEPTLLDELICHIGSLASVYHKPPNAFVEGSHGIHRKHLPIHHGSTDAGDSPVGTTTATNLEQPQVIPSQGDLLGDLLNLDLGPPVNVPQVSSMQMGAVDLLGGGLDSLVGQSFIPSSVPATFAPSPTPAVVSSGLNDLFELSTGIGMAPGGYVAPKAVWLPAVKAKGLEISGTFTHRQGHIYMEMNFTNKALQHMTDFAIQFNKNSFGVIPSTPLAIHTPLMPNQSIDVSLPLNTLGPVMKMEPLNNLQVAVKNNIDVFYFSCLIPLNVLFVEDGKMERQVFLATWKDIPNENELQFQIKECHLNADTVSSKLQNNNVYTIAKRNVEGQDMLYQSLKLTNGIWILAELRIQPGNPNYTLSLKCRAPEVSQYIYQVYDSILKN
ATP-binding cassette sub-family B member 6 (Homo sapiens), sequence (Q9NP58 whole entry, looked up): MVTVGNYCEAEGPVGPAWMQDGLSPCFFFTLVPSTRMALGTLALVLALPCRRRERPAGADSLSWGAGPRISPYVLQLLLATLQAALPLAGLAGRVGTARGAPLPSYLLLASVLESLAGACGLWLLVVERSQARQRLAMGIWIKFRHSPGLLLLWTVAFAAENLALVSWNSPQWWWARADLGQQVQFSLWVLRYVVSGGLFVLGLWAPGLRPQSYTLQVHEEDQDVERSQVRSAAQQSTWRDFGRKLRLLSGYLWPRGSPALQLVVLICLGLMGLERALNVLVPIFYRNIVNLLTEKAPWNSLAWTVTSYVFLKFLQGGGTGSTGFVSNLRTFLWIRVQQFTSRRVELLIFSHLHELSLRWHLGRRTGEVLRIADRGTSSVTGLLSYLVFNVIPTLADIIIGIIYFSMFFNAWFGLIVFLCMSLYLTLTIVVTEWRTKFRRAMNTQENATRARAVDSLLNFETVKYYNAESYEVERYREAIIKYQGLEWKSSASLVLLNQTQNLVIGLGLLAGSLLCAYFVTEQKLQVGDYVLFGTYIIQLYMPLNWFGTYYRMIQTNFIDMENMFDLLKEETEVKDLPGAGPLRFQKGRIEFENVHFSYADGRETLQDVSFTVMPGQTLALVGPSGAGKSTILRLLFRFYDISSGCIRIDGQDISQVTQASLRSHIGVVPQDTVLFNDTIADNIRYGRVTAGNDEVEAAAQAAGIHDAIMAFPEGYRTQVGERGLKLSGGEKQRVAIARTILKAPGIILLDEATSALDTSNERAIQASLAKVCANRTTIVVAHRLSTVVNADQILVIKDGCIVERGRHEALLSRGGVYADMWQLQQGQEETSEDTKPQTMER
Integrin beta-1 (Homo sapiens) + Integrin alpha-4 (Homo sapiens), sequence (P05556 whole entry, looked up): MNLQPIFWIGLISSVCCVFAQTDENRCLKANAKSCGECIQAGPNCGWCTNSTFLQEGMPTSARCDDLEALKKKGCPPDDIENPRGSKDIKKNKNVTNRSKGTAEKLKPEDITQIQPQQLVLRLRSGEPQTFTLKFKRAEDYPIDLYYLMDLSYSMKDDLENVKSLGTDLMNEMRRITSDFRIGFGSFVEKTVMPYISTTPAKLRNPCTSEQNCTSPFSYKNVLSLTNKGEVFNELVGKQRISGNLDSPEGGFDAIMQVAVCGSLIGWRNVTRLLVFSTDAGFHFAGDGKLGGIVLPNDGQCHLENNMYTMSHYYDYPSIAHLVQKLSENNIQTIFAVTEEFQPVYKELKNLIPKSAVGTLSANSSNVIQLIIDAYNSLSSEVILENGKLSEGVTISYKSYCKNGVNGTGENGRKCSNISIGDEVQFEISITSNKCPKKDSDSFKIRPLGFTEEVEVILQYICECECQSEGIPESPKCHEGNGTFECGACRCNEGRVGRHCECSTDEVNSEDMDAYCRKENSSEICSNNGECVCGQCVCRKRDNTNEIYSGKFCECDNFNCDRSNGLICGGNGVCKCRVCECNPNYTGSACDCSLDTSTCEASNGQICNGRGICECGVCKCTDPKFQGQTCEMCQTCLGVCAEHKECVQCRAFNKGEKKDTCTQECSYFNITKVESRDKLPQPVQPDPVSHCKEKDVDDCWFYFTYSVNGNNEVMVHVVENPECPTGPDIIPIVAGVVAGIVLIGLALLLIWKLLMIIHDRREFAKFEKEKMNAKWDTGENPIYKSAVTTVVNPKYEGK
Integrin beta-1 (Homo sapiens) + Integrin alpha-4 (Homo sapiens), sequence (P13612 whole entry, looked up): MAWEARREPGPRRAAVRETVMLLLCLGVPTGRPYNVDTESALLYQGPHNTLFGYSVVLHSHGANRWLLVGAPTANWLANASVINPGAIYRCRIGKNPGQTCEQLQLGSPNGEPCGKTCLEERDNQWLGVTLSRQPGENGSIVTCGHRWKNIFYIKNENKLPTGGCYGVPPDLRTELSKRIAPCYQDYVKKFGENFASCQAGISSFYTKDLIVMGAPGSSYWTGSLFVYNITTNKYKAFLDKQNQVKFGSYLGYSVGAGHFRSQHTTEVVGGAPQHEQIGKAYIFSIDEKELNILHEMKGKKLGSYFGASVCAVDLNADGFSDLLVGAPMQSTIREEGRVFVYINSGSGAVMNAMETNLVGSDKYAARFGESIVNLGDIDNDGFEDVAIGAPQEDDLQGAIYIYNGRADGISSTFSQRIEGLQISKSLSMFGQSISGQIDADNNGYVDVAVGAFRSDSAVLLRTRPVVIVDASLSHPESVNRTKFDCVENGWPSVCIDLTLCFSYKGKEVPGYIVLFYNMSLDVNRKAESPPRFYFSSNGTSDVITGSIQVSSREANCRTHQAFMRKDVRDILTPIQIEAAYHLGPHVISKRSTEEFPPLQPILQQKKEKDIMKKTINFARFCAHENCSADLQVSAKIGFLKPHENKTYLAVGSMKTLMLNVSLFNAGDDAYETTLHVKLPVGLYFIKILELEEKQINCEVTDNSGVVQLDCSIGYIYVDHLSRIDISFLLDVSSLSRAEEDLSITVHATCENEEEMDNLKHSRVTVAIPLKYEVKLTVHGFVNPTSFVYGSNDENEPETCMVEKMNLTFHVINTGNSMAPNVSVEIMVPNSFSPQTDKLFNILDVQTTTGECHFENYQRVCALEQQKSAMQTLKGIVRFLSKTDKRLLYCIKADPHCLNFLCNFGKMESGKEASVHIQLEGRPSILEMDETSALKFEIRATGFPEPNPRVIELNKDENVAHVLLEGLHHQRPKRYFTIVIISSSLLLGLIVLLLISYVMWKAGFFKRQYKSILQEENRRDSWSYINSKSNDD
Beta-adrenergic receptor kinase 1 (Homo sapiens), sequence (P25098 whole entry, looked up): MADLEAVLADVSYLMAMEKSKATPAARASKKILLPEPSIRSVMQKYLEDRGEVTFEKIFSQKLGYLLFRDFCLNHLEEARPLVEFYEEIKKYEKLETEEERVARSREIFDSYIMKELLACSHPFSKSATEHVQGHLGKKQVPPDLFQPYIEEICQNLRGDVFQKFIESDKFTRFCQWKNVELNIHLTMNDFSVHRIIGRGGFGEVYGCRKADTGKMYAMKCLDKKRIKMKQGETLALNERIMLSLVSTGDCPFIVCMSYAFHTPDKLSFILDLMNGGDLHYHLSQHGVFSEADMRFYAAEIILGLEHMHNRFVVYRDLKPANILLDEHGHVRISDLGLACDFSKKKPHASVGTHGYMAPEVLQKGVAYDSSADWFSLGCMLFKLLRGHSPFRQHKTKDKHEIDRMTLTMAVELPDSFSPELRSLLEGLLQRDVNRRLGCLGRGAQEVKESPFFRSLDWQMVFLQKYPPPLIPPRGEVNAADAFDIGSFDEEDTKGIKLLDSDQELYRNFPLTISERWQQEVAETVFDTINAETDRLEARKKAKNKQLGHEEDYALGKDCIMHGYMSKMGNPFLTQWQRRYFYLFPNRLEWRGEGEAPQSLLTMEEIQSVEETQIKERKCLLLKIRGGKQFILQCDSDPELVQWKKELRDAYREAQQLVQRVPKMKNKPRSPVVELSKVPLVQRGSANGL

In the case of `O=c1nc2n(c3c1oc1ccccc13)Cc1ccccc1-2`, the percent of DMSO control GFP in assay [1] was 100% (inactive). Also, the GFP response vs DMSO in [2] and in assay [4] was 105% (inactive) in each case. For the same compound, the percent response of DMSO control in [3] was 104% (inactive). In addition, the GFP response, % of DMSO in [5] is 108% (inactive). For the same compound, the double positive events in [6] was determined as 56.6%. Further, the vesicle binding response in assay [6] was 142% (inactive). The inhibition in [7] is -3.77% (inactive); in assay [11], -6.48% (inactive); in [15], -3% (inactive). Besides, in assay [8], the superoxide response (% of plate) is 93.6% (inactive). For the same compound, the aptamer binding inhibition in assay [9] was -1% (inactive). Besides, the response in [10] is -25.7% (inactive); in [12], -0.9% (inactive). The binding (% of control) in assay [13] was 99.6% (inactive). Further, the efflux inhibition (fraction of control) in assay [14] is -0.3 (inactive). Also, the differentiation response in assay [16] was -6.03% (inactive).
In the case of `CCN(CC)c1ccc([C@H]2[C@@H]3CCCC[C@]3(O)CCN2CC(=O)NCc2ccco2)cc1`, the percent of DMSO control GFP in assay [1] is 97.4% (inactive). The results for the GFP response vs DMSO in assay [2] and in assay [4] were 108% (inactive) and 121% (inactive), respectively. In addition, the percent response of DMSO control in assay [3] was 91% (inactive). For the same compound, the GFP response, % of DMSO in [5] is 98.5% (inactive). Besides, the double positive events in assay [6] came out at 60.3%. Besides, in [6], the vesicle binding response was 190% (inactive). In addition, the inhibition was -25% (inactive) in assay [7], -7.96% (inactive) in assay [11] and 8% (inactive) in assay [15]. In [8], the superoxide response (% of plate) was 95.1% (inactive). The aptamer binding inhibition in assay [9] is 4% (inactive). The response is 47.5% (active) in assay [10] and 25.9% (active) in assay [12]. Besides, in assay [13], the binding (% of control) was 99.5% (inactive). Also, in assay [14], the efflux inhibition (fraction of control) was 0.33 (inactive). In addition, in assay [16], the differentiation response is -7.2% (inactive).
On to `CC(C)c1cc(=O)oc2c3c4c(cc12)CCCN4CCC3`, for which, in assay [1], the percent of DMSO control GFP was 104% (inactive). In addition, the GFP response vs DMSO in assay [2] was 99.6% (inactive); in assay [4] it was 78.6% (inactive). For the same compound, the percent response of DMSO control in [3] was 99.6% (inactive). Further, the GFP response, % of DMSO in assay [5] is 90.6% (inactive). The double positive events in assay [6] was determined as 59.3%. In assay [6], the vesicle binding response is 145% (inactive). Moreover, in assay [8], the superoxide response (% of plate) is 97.7% (inactive). The aptamer binding inhibition in [9] was 9% (inactive). Further, the values for the response in assay [10] and in assay [12] were 46% (active) and 21.6% (active), respectively. Further, the inhibition in assay [11] is -43.1% (inactive); in assay [15], 2% (inactive). Also, the binding (% of control) in [13] is 98.7% (inactive). In addition, the efflux inhibition (fraction of control) in assay [14] was 0.3 (inactive). Further, the differentiation response in assay [16] was -21.6% (inactive).
As for `COc1ccc(C2c3c(n[nH]c3C)CC(C)(O)C2C(C)=O)cc1OC` (stereo not drawn), the percent of DMSO control GFP in [1] was 87.3% (inactive). Moreover, the GFP response vs DMSO in assay [2] was 129% (inactive); in [4] it was 76.5% (inactive). The percent response of DMSO control in assay [3] was 97.9% (inactive). Further, the GFP response, % of DMSO in [5] was 90.3% (inactive). This compound displayed a double positive events in assay [6] of 67.8%. The vesicle binding response in [6] is 58.4% (inactive). The inhibition in assay [7] is 10.3% (inactive); in assay [11], -0.31% (inactive); in assay [15], 7% (inactive). Also, the superoxide response (% of plate) in [8] was 106% (inactive). Besides, the aptamer binding inhibition in assay [9] was 4% (inactive). Besides, the values for the response in assay [10] and in assay [12] were -2.94% (inactive) and 0.84% (inactive), respectively. The binding (% of control) in assay [13] was 103% (inactive). Further, the efflux inhibition (fraction of control) in [14] is -0.13 (inactive). Besides, the differentiation response in assay [16] is 13.1% (inactive).
As to `COc1c(O)ccc2c1CN1CCc3cc4c(cc3C1C2)OCO4` (stereo not drawn), in [1], the percent of DMSO control GFP is 107% (inactive). In addition, the GFP response vs DMSO was 112% (inactive) in assay [2] and 130% (inactive) in assay [4]. Also, the percent response of DMSO control in assay [3] is 93.9% (inactive). In addition, in [5], the GFP response, % of DMSO is 103% (inactive). In assay [6], this compound showed a double positive events of 61.6%. For the same compound, the vesicle binding response in [6] is 157% (inactive). For the same compound, in assay [8], the superoxide response (% of plate) is 92.6% (inactive). Besides, in [9], the aptamer binding inhibition was 1% (inactive). Further, the figures for the response in assay [10] and in [12] were 24.6% (inactive) and -1.39% (inactive), respectively. The values for the inhibition in [11] and in assay [15] were 30.3% (inactive) and -25% (inactive), respectively. Further, the binding (% of control) in assay [13] was 99.7% (inactive). For the same compound, in assay [14], the efflux inhibition (fraction of control) was 0.66 (active). Further, in [16], the differentiation response is 23.2% (inactive).
